Measured values: PubChem BioAssay (NCATS)
“And” between values parts separate entries of the source, which are not always exact repeats. Equal values may be shown once. Inconclusive results are not listed. Values without a mark were called inactive. The source made the active and inactive calls. The call rests on the fitted dose curve; in most records, active means well fitted curve in either direction with a large enough effect (not every such curve was filed as active); inconclusive means small, poorly fitted or top-dose-only effect, or another doubt; inactive means flat fitted curve, though single readings scatter.

Assay: AP1 Signaling Pathway (AID 357);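 further: ME-180 reporter cells stimulated with EGF at its EC50 level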
Conditions: ME-180 AP-1-bla reporter, EGF-induced, beta-lactamase ratio, 5 h; at 17.2 µM (top of the series)
Excerpt: NCGC Assay Overview: Activator protein-1 (AP-1), a transcription factor, plays an important role in tumor genesis by regulating genes involved in cell proliferation, differentiation, apoptosis, and angiogenesis. AP-1 activity is induced by a complex network of signaling pathways that involves extracellular signals, such as growth factors. The AP-1 protein complex formed from c-Fos and c-Jun binding to the AP-1 response element results in transcriptional activation of genes containing such elements within their promoter. Low molecular weight molecules have been discovered and developed to modulate various components of these signaling pathways, for example, MAP kinase inhibitors. However, many points of pathway modulation remain untested due to the lack of chemical probes making this signaling locus of general interest. Using a beta-lactamase reporter-gene under control of the AP-1 response element, a cell-based assay [CellSensor(TM) AP-1-bla ME-180 developed by Invitrogen Corp.] was used to measure EGF-induced signaling. Library compounds were measured for their ability to modulate positively or negatively the action of EC50 EGF on reporter gene activity. Compounds were screened in a titration series in 1536-well format. Positive and negative modulators were identified based on the AC50 values derived from the screening data.
NCGC Assay Protocol Summary: 2500 cells/5uL in Opti-MEM medium containing 0.5% dialyzed FBS, 0.1 mM NEAA, 1 mM sodium pyruvate and 10 mM HEPES was dispensed into 1536-well plates and cells were cultured at 37 degrees Celsius overnight. […] After centrifugation at 1000 rpm for 2 seconds the plates were incubated at 37 degrees Celsius for 5 hours. 1 uL of CCF4-dye mixture was added to each well. After incubated at room temperature for 2.5 hours the plates were measured on an EnVision plate reader at Excitation 405nm, Emission1=460nm and Emission 2=530nm. The %Activity was determined from the ratio of 460nm/530nm.
On the % scale 0 is the no-effect control and ±100 the full control effect.

SMILES | activity change, negative = inhibition
COc1ccc(-c2ccc(N)[n+](CCCC(=O)O)n2)cc1 | -6.26%
O=C(O)c1cc2cc(F)ccc2[nH]1 | 14.4%
CCCn1c(=O)c2[nH]c(C3CCCC3)nc2n(CCC)c1=O | -7.55%

Same assay, conditions: ME-180 AP-1-bla reporter, EGF-induced, beta-lactamase ratio, 5 h; at 38 µM (top of the series)

SMILES | activity change, negative = inhibition
COc1ccc(-c2ccc(N)[n+](CCCC(=O)O)n2)cc1 | -9.04%
O=C(O)c1cc2cc(F)ccc2[nH]1 | 0.264%
CCCn1c(=O)c2[nH]c(C3CCCC3)nc2n(CCC)c1=O | -12.1%

Same assay, conditions: ME-180 (cervical carcinoma) AP-1-bla reporter, EGF-induced, beta-lactamase ratio, 5 h; at 38 µM (top of the series) unless noted

SMILES | activity change, negative = inhibition
O=C1Cc2c([nH]c3ccc(Br)cc23)-c2ccccc2N1 | -104% (active)
C[N+](C)(C)CC=O | 3.33%
c1ccc(CN2CCC3(CCCc4ccccc43)CC2)cc1 | 11.9%
O=C(OCCN1CCOCC1)C1(c2ccccc2)CCCCC1 | -11.4%
CCCOC(=O)c1c(-c2ccccc2)nc(CC)c(C(=O)SCC)c1CCC | 2.66%
O=C(O)C1=CCNCC1 | -4.73%
S=C(S)N1CCCC1 | 12.8%
O=c1onc2cnc3ccccc3n12 | -2.81%
N#C/C(=C\c1ccc(O)c(O)c1)C(=O)NCCCNC(=O)/C(C#N)=C/c1ccc(O)c(O)c1 | -12.1%
NC(N)=NC(N)=Nc1cccc(Cl)c1 | -8.78%
Nc1nc2ccc(Cl)cc2c2nc(-c3ccco3)nn12 | -6.92%
O=c1[nH]c2cc(Cl)ccc2c(O)c1-c1ccc(Oc2ccccc2)cc1 | 3.01%
NCCS(=O)O | 7.28%
O=C(O)C1CCNCC1 | -3.06%
Nc1ccc2c3c(cccc13)C(=O)NC2=O | -5.58%
NOCC(=O)O | 12.3%
CCN(CC)CCOC(=O)c1cc(Cl)c(N)cc1OC | 11.7%

SMILES | activity change, negative = inhibition
O=C(O)Cc1ccc(O)c(O)c1 | -7.22%
CC(=O)NCCc1c[nH]c2ccc(O)cc12 | -2.23%
CN1CCN(c2nc3cc(C(F)(F)F)ccc3n3cccc23)CC1 | -17.4%
Cn1cc(C(=O)OCC2CCN(CCNS(C)(=O)=O)CC2)c2ccccc21 | -4.52%
O=C(O)c1cccnc1C(=O)O | -4.89%
O=c1[nH]c(=S)[nH]c(-c2ccccc2)c1Cc1c(O)ccc2ccccc12 | -11.2% [at 7.69 µM]
CCCCCCCCCCCCCCSCC(=O)O | -3.84%
CCn1c(=O)[nH]c2cc(Cl)c(Cl)cc21 | 0.191%
N[C@H](C(=O)O)c1cc(O)cc(O)c1 | 7.53%
NC/C=C\C(=O)O | 2.58% and 1.13%
CC(=O)C(C)=O | -3.27%
Cc1nc(N=Nc2ccc(C(=O)O)cc2)c(COP(=O)(O)O)c(C=O)c1O | -5.94%
CC(C)Cn1c(=O)n(C)c(=O)c2[nH]cnc21 | 0.858%
Cc1nc(N=Nc2cc(S(=O)(=O)O)c3cc([N+](=O)[O-])cc(S(=O)(=O)O)c3c2)c(COP(=O)(O)O)c(C=O)c1O | -0.539%
Cn1c(=O)c2[nH]c(C3CCCC3)nc2n(C)c1=O | 0.66%
N=C(N)c1ccccc1 | 10.4%
Cc1cccc(C(=O)NCN2CCN(c3ccccc3C#N)CC2)c1 | -12.1%
